Laboratory results reported in PubChem BioAssay (NCATS).
Results filed as inconclusive are left out. Activity calls are given as the source filed them. The call rests on the fitted dose curve; in most records, active means well fitted curve in the direction sought with a large enough effect; inconclusive means small, poorly fitted or top-dose-only effect, or another doubt; inactive means no such curve, though single readings can be large; an effect the other way counts as inactive or inconclusive.

How the values were obtained:
[1] = qHTS to identify inhibitors of the type 1 interferon - major histocompatibility complex class I in skeletal muscle: primary screen against the NCATS LOPAC collection (AID 1347405);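 further: human myoblasts with HiBiT tag on endogenous HLA-B stimulated by IFN-beta; lytic HiBiT luminescence reporting HLA-B protein level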
Method in brief: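 IFN-beta-stimulated (4 ng/ml) HLA-B HiBiT knock-in myoblasts, compound-treated 24 hrs up to 46 uM final; signal via LgBiT complementation and furimazine luminescence.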

[2] = qHTS for inhibitors of adenylyl cyclases using a fission yeast platform: a pilot screen against the NCATS LOPAC library (AID 1347410)
Method in brief: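 Read-out: fbp1-GFP fluorescence by laser scanning cytometry (488 nm laser), a gain of signal when AC/cAMP-PKA signalling is inhibited. Strain CHP2027 expressing AC9, GNAS and PDE4D2; compounds at up to 57 µM; 18 h, 30C.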

[3] = Validation qHTS assay for inhibitors of Activation Induced Cytidine Deaminase (AID): UDG Counterscreen signal (AID 1347427)
Method in brief: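 Fluorescence at 560 nm excitation, 665 nm emission reports UDG signal after 250 mM NaOH (2x) addition and 30 min. Enzymes (AID 1 uM, UDG 2 U/mL, at 4/3x) preincubated 10 min with compound, then 4 h with 4x 250 nM DJC20/DJC23 substrate at room temperature.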

[4] = target: Single-stranded DNA cytosine deaminase (Homo sapiens) (UniProt Q9GZX7); assay: Validation qHTS assay for inhibitors of Activation Induced Cytidine Deaminase (AID): AID signal (AID 1347429)
Method in brief: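 Compounds (up to 114 uM final) are tested against AID plus UDG using DJC20/DJC23 FRET substrate. Reactions incubate 4 hr at room temperature, receive NaOH for 30 min, and are read at Ex 540/Em 590 nm.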

Measured: Potency

Chain of Single-stranded DNA cytosine deaminase (Homo sapiens) (Q9GZX7 whole entry, looked up): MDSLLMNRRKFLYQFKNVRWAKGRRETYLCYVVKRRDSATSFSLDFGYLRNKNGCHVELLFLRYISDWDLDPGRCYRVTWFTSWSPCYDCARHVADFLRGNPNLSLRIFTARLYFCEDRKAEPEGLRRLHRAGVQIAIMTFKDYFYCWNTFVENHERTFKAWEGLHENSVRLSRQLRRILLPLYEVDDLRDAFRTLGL

CCCn1c(=O)c2[nH]c(C3CCCC3)nc2n(CCC)c1=O
inactive: all assays above

NC1(C(=O)O)CCc2cc(C(=O)O)ccc21 (stereo unspecified)
inactive: all assays above

O=c1ccn([C@@H]2O[C@H](COP(=O)(O)OP(=O)(O)O)[C@@H](O)[C@H]2O)c(=O)[nH]1
inactive: all assays above

CC(N)(C(=O)O)c1ccc(C(=O)O)cc1 (stereo unspecified)
inactive: all assays above

Nc1ncnc2c1nc(Sc1ccc(Cl)cc1)n2[C@H]1OC2COP(=O)(O)O[C@@H]2C1O (stereo partly specified)
inactive: all assays above

C#CCn1c(=O)c2c(ncn2C)n(C)c1=O
inactive: all assays above

C/C(=C\c1ccc(C(=O)O)cc1)c1ccc2c(c1)C(C)(C)CCC2(C)C
inactive: all assays above

Nc1ccc(N2C(=O)c3ccccc3C2=O)c(Cl)c1
inactive: all assays above

O=c1ccc2c(OCCCCc3ccccc3)c3ccoc3cc2o1
inactive: all assays above

CN1CCN(c2nc3cc(C(F)(F)F)ccc3n3cccc23)CC1
inactive: all assays above

COc1ccc(C(=O)NCc2cccnc2)cc1C(=O)NCc1cccnc1
inactive: all assays above

CCN(CC)CCOC(=O)c1cc(Cl)c(N)cc1OC
inactive: all assays above

O=C(c1ccc2c(c1)OCCO2)N1CCCCC1
inactive: all assays above

O=C(O)C1=CCNCC1
inactive: all assays above

CSC(=N)N
inactive: all assays above

COc1ccc2c(c1)c(CC(=O)O)c(C)n2C(=O)c1ccccc1
inactive: all assays above

Nc1nc2c(nc(Br)n2C2OC3COP(=O)(O)O[C@@H]3C2O)c(=O)[nH]1 (stereo partly specified)
inactive: all assays above

Nn1nnc2ccccc21
inactive: all assays above

CCSC(=N)N
inactive: all assays above

O=C(O)c1ccccc1Nc1cccc(OCc2ccc3ccccc3n2)c1
inactive: all assays above

COc1ccc2c(c1)c(CC(=O)O)c(C)n2Cc1ccc(Cl)cc1
inactive: all assays above

N#C/C(=C\c1ccc(O)c(O)c1)C(=O)NCCCNC(=O)/C(C#N)=C/c1ccc(O)c(O)c1
inactive: all assays above

O=C(O)C1CN(CCCP(=O)(O)O)CCN1 (stereo unspecified)
inactive: all assays above

CC1=C(C(=O)O)N2C(=O)[C@@H](NC(=O)C(N)C3=CCC=CC3)[C@H]2SC1 (stereo partly specified)
inactive: all assays above

Cc1ccc([N+](=O)[O-])cc1S(=O)(=O)N(C)C
inactive: all assays above

[Li+]
inactive: all assays above

C#CC(N)CCC(=O)O (stereo unspecified)
inactive: all assays above

NC(=O)CC[C@H](N)C(=O)O
inactive: all assays above

CN[C@H](CC(=O)O)C(=O)O
inactive: all assays above

CC(C)Cn1c(=O)n(C)c(=O)c2[nH]cnc21
inactive: all assays above

N[C@@H](CCCC(=O)O)C(=O)O
inactive: [1] | [3] | [4]

O=c1[nH]ccc2c(O)cccc12
inactive: [1] | [4]

Cc1cccc(C2CN(C)CCc3c2cc(O)c(O)c3Cl)c1 (stereo unspecified)
inactive: [1] | [3] | [4]

N[C@@H](Cc1c[nH]c2ccccc12)C(=O)O
inactive: [1] | [3] | [4]

COc1cc(CNC(=O)CCCCCCC(C)C)ccc1O
inactive: [1] | [3] | [4]

N#Cc1cc2nc(O)c(O)nc2cc1[N+](=O)[O-]
inactive: [1] | [4]
